Assay in all cases: DAPPL (digital affinity profiling via proximity ligation, sequencing); 10 mM Tris-HCl pH 7.5, 50 mM NaCl, 1 mM DTT, 4% glycerol, room temperature, 30 min; GST-TFs on glutathione beads, 16-mer random dsDNA library, 0.1% formaldehyde crosslink after washing; high values mean tight binding
Details in all cases: protein: recombinant; tags: N-terminal GST; dsDNA, one strand shown

The target of test [1] is T1, FLI1 (Homo sapiens, UniProt Q01543 1-452).
T1 sequence: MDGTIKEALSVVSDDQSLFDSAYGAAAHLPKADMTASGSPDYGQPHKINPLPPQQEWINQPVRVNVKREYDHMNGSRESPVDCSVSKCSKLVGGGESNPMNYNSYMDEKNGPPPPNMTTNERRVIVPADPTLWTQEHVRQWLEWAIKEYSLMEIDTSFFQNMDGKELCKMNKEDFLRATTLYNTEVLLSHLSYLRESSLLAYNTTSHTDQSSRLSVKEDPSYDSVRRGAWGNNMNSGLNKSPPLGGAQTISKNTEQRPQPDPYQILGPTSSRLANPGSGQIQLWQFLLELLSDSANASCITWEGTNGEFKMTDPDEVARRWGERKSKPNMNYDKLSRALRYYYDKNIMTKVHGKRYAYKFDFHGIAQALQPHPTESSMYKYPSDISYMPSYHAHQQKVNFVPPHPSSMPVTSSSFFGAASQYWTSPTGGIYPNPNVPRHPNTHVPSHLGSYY
The method, boiled down: (§1)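 Each value of binding signal is a hexamer's read frequency for a factor divided by the same hexamer's frequency in the tag-only sample. Barcoded, bead-captured GST fusions of human transcription factors made in yeast were pooled with that sample and incubated with 200 nmole of a random double-stranded 16-mer DNA library in Tris/NaCl/DTT/glycerol buffer at room temperature for 30 min. Washing, 0.1% formaldehyde crosslinking, proximity ligation, PCR and Illumina NextSeq500 sequencing followed.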

Test [2] deals with T2, ELK1 (Homo sapiens, UniProt P19419 1-428).
T2 sequence: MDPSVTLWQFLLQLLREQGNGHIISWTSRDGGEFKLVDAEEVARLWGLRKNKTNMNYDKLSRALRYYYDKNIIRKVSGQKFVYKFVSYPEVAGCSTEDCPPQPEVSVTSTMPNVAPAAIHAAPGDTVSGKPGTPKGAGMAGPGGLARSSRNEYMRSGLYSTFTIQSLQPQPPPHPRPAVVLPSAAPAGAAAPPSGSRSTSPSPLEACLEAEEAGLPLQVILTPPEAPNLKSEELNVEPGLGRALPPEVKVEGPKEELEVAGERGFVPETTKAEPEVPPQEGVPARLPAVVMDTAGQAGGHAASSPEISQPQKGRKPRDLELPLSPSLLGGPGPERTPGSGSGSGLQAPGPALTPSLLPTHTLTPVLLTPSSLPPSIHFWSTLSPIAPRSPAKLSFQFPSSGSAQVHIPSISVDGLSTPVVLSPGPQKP
Summed up: as §1

Test [3] concerns the target T3, GABPA (Homo sapiens, UniProt Q06546 1-454).
T3 sequence: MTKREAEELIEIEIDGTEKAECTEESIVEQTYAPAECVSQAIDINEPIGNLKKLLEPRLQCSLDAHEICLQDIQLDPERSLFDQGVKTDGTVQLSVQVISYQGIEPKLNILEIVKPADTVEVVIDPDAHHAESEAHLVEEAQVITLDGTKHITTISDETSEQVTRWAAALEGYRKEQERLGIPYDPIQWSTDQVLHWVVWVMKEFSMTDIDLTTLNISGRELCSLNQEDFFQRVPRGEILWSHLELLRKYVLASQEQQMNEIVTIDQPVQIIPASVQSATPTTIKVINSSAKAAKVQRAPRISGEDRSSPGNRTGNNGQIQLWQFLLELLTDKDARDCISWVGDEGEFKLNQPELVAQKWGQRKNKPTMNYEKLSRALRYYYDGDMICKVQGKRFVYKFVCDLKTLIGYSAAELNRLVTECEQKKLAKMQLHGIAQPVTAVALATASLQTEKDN
Summed up: as §1

Test [4] addresses T4, ERG (Homo sapiens, UniProt P11308 1-479).
T4 sequence: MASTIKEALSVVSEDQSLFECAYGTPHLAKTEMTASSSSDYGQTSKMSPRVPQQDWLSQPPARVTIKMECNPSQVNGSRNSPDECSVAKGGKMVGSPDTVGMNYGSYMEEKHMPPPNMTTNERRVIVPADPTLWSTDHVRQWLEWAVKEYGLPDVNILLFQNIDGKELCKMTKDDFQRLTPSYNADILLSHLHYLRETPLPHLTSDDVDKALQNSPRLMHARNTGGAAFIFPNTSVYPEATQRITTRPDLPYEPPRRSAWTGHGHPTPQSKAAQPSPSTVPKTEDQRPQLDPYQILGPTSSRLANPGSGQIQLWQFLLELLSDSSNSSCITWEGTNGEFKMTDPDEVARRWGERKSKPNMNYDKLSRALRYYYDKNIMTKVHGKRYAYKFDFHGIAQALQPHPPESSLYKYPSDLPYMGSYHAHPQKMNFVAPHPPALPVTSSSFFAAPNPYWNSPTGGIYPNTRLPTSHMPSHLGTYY
The method, boiled down: as §1

The target of test [5] is ELF1 (Homo sapiens, UniProt P32519 1-619). Summed up: as §1
For test [6], the target named is T5, EHF (Homo sapiens, UniProt Q9NZC4 1-300).
T5 sequence: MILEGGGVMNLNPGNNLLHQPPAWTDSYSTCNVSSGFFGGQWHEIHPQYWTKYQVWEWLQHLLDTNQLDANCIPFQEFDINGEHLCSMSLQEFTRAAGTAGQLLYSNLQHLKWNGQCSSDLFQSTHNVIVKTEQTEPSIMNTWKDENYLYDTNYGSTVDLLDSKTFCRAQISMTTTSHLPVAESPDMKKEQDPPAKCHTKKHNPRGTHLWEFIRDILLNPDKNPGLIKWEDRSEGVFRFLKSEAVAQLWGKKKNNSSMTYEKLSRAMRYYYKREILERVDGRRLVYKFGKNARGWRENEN
Summed up:
as §1

For test [7], the target named is SPIB (Homo sapiens, UniProt Q01892 1-262). The method, boiled down: as §1
In test [8] the target is T6, ELK3 (Homo sapiens, UniProt P41970 1-407).
T6 sequence: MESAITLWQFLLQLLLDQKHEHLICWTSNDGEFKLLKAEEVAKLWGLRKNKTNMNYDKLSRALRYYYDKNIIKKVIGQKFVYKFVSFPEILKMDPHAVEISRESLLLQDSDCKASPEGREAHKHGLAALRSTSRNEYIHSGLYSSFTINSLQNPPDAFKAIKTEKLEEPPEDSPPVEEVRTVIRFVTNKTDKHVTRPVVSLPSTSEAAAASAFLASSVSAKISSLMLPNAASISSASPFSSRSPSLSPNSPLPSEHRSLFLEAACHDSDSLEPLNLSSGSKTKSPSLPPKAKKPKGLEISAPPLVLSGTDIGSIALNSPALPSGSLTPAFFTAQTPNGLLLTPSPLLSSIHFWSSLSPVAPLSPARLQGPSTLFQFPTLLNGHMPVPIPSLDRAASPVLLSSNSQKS
The method, boiled down: as §1

Test [9] addresses T7, FEV (Homo sapiens, UniProt Q99581 1-238).
T7 sequence: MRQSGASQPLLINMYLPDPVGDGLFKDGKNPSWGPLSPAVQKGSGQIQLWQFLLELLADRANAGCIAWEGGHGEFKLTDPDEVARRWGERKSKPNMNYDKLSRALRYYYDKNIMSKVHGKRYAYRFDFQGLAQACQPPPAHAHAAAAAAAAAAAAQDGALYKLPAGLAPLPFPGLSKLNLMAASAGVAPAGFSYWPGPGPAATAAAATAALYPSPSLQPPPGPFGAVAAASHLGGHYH
The method, boiled down:
as §1

Test [10] addresses T8, SPIC (Homo sapiens, UniProt Q8N5J4 1-248).
T8 sequence: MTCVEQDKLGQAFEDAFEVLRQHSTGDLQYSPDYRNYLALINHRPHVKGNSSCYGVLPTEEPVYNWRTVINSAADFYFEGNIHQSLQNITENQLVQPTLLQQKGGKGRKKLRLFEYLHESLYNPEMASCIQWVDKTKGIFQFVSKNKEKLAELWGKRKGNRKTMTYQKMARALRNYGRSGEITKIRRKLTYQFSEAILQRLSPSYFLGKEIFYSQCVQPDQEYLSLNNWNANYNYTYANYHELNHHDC
The method, boiled down:
as §1

Test [11] has as its target ELF4 (Homo sapiens, UniProt Q99607 1-663). The method, boiled down: as §1

Sequence of SPIB (Q01892 whole entry): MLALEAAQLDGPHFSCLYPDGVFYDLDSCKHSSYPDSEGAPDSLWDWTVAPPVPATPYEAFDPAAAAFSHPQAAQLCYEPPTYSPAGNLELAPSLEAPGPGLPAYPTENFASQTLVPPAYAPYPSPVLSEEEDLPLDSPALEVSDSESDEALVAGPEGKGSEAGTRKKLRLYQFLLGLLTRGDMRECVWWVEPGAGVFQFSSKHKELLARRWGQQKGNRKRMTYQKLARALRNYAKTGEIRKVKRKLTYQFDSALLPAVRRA
Sequence of ELF4 (Q99607 whole entry): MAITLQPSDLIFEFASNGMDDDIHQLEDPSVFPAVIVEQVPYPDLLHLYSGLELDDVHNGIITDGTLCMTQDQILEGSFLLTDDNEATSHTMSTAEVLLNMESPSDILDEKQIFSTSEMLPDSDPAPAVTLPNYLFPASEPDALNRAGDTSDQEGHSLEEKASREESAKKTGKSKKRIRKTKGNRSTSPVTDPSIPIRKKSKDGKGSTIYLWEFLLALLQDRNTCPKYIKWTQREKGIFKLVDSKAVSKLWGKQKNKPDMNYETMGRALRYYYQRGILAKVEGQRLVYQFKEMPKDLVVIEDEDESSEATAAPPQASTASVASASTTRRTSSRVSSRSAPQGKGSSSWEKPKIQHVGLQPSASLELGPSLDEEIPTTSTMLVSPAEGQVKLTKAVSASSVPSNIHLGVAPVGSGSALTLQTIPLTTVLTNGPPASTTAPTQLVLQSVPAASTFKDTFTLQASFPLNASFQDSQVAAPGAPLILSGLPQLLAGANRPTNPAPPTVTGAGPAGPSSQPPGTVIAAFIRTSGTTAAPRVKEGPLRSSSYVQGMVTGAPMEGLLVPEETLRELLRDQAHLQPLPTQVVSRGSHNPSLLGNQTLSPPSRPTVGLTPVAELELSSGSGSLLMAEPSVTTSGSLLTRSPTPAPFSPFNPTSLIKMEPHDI
Sequence of ELF1 (P32519 whole entry): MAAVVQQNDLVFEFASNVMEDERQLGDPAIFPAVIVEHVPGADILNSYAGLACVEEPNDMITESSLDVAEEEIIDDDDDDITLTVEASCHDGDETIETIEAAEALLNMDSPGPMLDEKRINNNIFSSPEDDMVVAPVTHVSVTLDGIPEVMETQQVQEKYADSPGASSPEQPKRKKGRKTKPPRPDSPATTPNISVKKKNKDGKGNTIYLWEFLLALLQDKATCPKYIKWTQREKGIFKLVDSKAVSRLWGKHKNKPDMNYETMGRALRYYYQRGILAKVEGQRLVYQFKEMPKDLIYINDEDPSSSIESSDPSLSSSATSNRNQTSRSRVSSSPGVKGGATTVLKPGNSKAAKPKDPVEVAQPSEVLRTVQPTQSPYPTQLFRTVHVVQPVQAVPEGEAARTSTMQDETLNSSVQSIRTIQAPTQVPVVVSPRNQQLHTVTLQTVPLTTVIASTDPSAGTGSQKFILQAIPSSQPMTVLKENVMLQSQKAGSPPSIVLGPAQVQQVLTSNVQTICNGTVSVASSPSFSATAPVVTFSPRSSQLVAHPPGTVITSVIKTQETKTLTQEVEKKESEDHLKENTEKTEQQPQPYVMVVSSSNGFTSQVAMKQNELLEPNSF

On to TACAGC, for which the binding signal in test [1] is 1.06 fold enrichment (6-mer frequency, TF over GST control); in test [2], 1.01 fold enrichment (6-mer frequency, TF over GST control); in test [3], 1.07 fold enrichment (6-mer frequency, TF over GST control); in test [4], 1.06 fold enrichment (6-mer frequency, TF over GST control); in [5] it was 1.13 fold enrichment (6-mer frequency, TF over GST control); in test [6], 1.06 fold enrichment (6-mer frequency, TF over GST control). Also, the binding signal in test [7] is 1.04 fold enrichment (6-mer frequency, TF over GST control); in test [8], 1.06 fold enrichment (6-mer frequency, TF over GST control); in test [9] it was 1.01 fold enrichment (6-mer frequency, TF over GST control); in test [10] it was 1.02 fold enrichment (6-mer frequency, TF over GST control); in test [11], 1.13 fold enrichment (6-mer frequency, TF over GST control).

Values taken from publication PMC7862700, “An all-to-all approach to the identification of sequence-specific readers for epigenetic DNA modifications on cytosine”.
